Experimental findings from PubChem BioAssay AID1745847 (National Center for Advancing Translational Sciences (NCATS), 2022) are described below.

Hit rate of the full screen: of about 2,100 compounds, about 670 (32%) were called active. About 50% were inconclusive and are not listed. This is one part of the list. Unmarked numbers belong to inactive results. Calls come from the whole dose curve; as a rule, active = well fitted inhibition curve with a large enough effect; inconclusive = small, poorly fitted or top-dose-only effect; inactive = no such curve, though single readings can be large or run the other way.
% is set by controls: 0 for no effect and ±100 for the full control effect; potency is the fitted concentration of half-maximal effect.

A short description of the test: CMV-Luciferase Counterscreen for Inhibitors of ATXN expression. Note: nearly all actives have a fitted effect of over 55% in size. The note with it: HEK-293 CMV-luciferase reporter, luminescence, 24 h; series mostly up to 57.5 µM; activity change, negative = inhibition: at the top concentration. From the text: PI: Daniel Scoles Ph.D. University of Utah School of Medicine, Salt Lake City, Utah MLPCN Grant: NS073009 Spinocerebellar ataxia type 2 (SCA2) is a multisystem neurodegenerative disease caused by a dominantly acting mutation leading to expansion of a polyQ domain in the ataxin-2 protein (ATXN2). SCA2 patients develop progressive ataxia and later lose function in other neuronal systems. Prominent parkinsonian signs develop in some patients. Like many neurodegenerative disorders, no symptomatic or disease-modifying treatments are known. The primary objective of the proposed research is to identify compounds inhibiting ATXN2 expression and to test them for efficacy in SCA2 mouse models. We have developed a cell-based assay paired with an in vivo mouse model using identical luciferase expression constructs. This approach takes advantage of an ATXN2-luciferase transgene, with the luciferase gene flanked by the upstream and downstream portions of the ATXN2 gene. Here we describe a 5-7 dose quantitative high thoroughput screen (qHTS) for compounds lowering ATXN2 expression. We screened the NIH Molecular Libraries Small Molecule Repository (MLSMR) and NCGC's mechanistically annotated (MIPE) and drug repurposing (NPC) collections of compounds for lowering expression of an ATXN2-luciferase reporter in HEK-293 cells. The assay is a multiplexed cell viability assay to ensure target reduction in the absence of cytotoxicity. Secondary qHTS assays included a CMV-luciferase reporter expressed in HEK-293 cells as well as a biochemical assay using recombinant luciferase to detect inhibitors of the reporter enzyme. Compounds that inhibit ATXN2 expression but is not cytotoxic were selected for confirmatory and secondary screens.
PROTOCOL TABLE (as described by Inglese J, Shamu CE and Guy RK. 2007) SEQUENCE No. (e.g., 1, 2, 3, etc.); PARAMETER (e.g., Cells, Incubation, Reagent, etc.); VALUE; DESCRIPTION. 1; Cells; 4 uL; white, solid bottom, 1536-well Greiner assay plate. 2; Incubation; 2 hr; 37 degree C in 5% humidified CO2. 3; Compounds; 23 nL; Kalypsis pintool (Wako USA) equipped with a 1536-well pin head. 4; Incubation; 24 hr; 37 degree C in 5% humidfified CO2. 5; Reagent; 1 uL; Gly-Phe-7-Amino-4-trifluoromethylcoumarin. 6; Incubation; 30 min; 37 degree C in 5% humidfified CO2. 7; Detection; Fluorescence; Viewlux plate reader (PerkinElmer). 8; Reagent; 3 uL; SteadyGlo luciferase solution (Promega). 9; Incubation; 5 min; room temperature. 10; Detection; Luminescence; ViewLux plate reader (PerkinElmer). NOTES (numbers refer to Sequence numbers above) 1. HEK-293 cells expressing CMV-luciferase reporter (designated as SC cells) were suspended in phenol-red free DMEM and dispensed in assay plates using a Multidrop Combi dispenser (Thermo Fisher Scientific). 2. Assay plates were incubated. Evaporation was prevented by covering assay plates with metal lids containing holes to allow gas diffusion. 3. Compounds were added in a dose response manner with the final concentrations of 57, 11.4, 2.28, 0.46, 0.091, 0.018, 0.0037 uM. Vehicle-only plates, with DMSO being pin-transferred to columns 5-48, were inserted uniformly at the beginning and the end of each library to monitor and record any shifts in assay performance. 5. 125 uM Gly-Phe-7-Amino-4-trifluoromethylcoumarin (MP Biomedicals) working concentration was used at a final concentration of 25 uM. 7. To assess cell viability; the assay plates were read using the ViewLux high-throughput CCD imager (PerkinElmer), wherein single end-point fluorescence measurement was acquired (excitation 405/10; emission 540/25 nm). 8. Detection reagent SteadyGlo Luciferase (Promega) was added to the assay plate. 10. Luminescence is then measured on the ViewLux imager equipped with a clear emission filter using a 2 sec exposure. […]
In general terms: The purpose of a counterscreen is to sort out artefacts and off-target activity.
With `CNC(=O)Nc1ccc(C(=O)N/N=C\C23CC[C@@H](O)CC2(O)CC[C@@H]2[C@@H]3CCC3(C)C(C4=CC(=O)OC4)CCC23O)cc1` (stereo partly specified), the “activity change, negative = inhibition” value was -18.2%.

In the case of `CSCCC(c1nnnn1-c1c(C)cccc1C)N1CCC2(CC1)C(=O)NCN2c1ccccc1` (stereo unspecified), the Potency is 28.2 µM (active).

In the case of `COc1ccc(C[C@H]2NC[C@H](O)[C@H]2OC(C)=O)cc1`, the Potency was 0.0631 µM (active).

As to `COc1ccc(CCNCc2ccc(F)cc2)cc1OC`, the activity change, negative = inhibition is -5.47% [at 11.4 µM].

`CCOC(=O)c1c(N)n(CCN2CCCCC2)c2nc3ccccc3nc12`: the “activity change, negative = inhibition” value was -22.5%.

Take `CCCCCCC(=O)N/N=C/c1c(O)n(CCCC)c(=S)[nH]c1=O`: the Potency was 12.6 µM (active).

`C=CCCC[C@@H]1OC(=O)CNC(=O)C([C@@H](C)CC)NC(=O)[C@@H]2CCCN2C(=O)C([C@@H](C)CC)OC(=O)[C@H](Cc2ccccc2)N(C)C(=O)[C@H](C(C)C)NC(=O)C1(C)C` (stereo partly specified): the Potency is 3.98 µM (active).

Consider `CCCCC(=O)N/N=C/c1c(O)n(CCC2=CCCCC2)c(=O)[nH]c1=O`, for which the Potency is 10 µM (active).

With `CCCCCOc1ccc(C)cc1CN(CCCl)CCCl`, the Potency was 15.8 µM (active).

Regarding `CCOC(=O)[C@]12Cc3ccsc3[C@H]1N(Cc1ccccc1)C(=O)c1ccccc12`, the Potency was 3.16 µM (active).

For `C[C@]12CC[C@H](O)C[C@H]1CC[C@@H]1C2CC[C@]2(C)[C@@H](C3=CC(=O)OC3)[C@@H](O)C[C@]12O` (stereo partly specified), the activity change, negative = inhibition is -13.9% [at 11.4 µM].

For the compound `COc1cccc(C(c2nnnn2-c2ccc3c(c2)OCCO3)N2CCC(n3c(=O)[nH]c4ccccc43)CC2)c1OC` (stereo unspecified), the Potency is 3.16 µM (active).

For `C[C@]12CC[C@H](O)C[C@H]1CC[C@@H]1[C@@H]2CC[C@]2(C)[C@@H](C3=CC(=O)OC3)CC[C@]12O`, the “activity change, negative = inhibition” value is 6.94%.

In the case of `COc1ccc2c(c1)C(c1ccc(N(CCCl)CCCl)cc1)=NCC2`, the Potency was 22.4 µM (active).

With `N#Cc1cn(C2OC(CO)C(O)C2O)c2ncnc(N)c12` (stereo unspecified), the activity change, negative = inhibition is -77.3% [at 11.4 µM].

Consider `C1=NCCc2c1[nH]c1ccccc21`, for which the activity change, negative = inhibition is 110% [at 11.4 µM].

Turning to `CCC(C)N1C(=O)/C(=C\c2cnc(N(C)C)nc2)C(=O)NC1=S` (stereo unspecified), the “activity change, negative = inhibition” value was -6.13%.

Regarding `COc1cccc2c1cc([N+](=O)[O-])c1c(C(=O)O)cc3c(c12)OCO3`, the “activity change, negative = inhibition” value is 6.44%.

On to `CC1OC(OC2C(O)CC(OC3C(O)CC(OC4CCC5(C)C(CCC6C5CCC5(C)C(C7=CC(=O)OC7)C(O)CC65O)C4)OC3C)OC2C)CC(O)C1O` (stereo unspecified), for which the “activity change, negative = inhibition” value was -15%.

For `c1ccc2sc(N3CCNCC3)nc2c1`, the “activity change, negative = inhibition” value is -25.2%.

In the case of `Cc1cccc(C)c1-n1nnnc1C(c1cc2ccccc2o1)N1CCC(n2c(=O)[nH]c3ccccc32)CC1` (stereo unspecified), the Potency was 8.91 µM (active).

In the case of `COc1cc2nc(CN3CC=C(c4ccccc4)CC3)[nH]c(=O)c2cc1OC`, the “activity change, negative = inhibition” value is 155%.

With `COC(=O)c1nc(-c2ccc3c(n2)C(=O)C(N)=C(OC)C3=O)c(N)c(-c2ccc(OC)c(OC)c2O)c1C`, the Potency was 14.1 µM (active).

For `COc1ccc(CC2NCC(O)C2OC(C)=O)cc1` (stereo unspecified), the Potency was 0.316 µM (active).

As to `Cc1ccc(-c2nc(N(C)C3CCN(C)CC3)c3ccccc3n2)cc1`, the Potency is 17.8 µM (active).

Consider `COc1ccc(CC2C(=O)NC(C)C(=O)N(C)C3C(=O)N(C)C(Cc4ccc(O)c(c4)Oc4ccc(cc4)C3O)C(=O)NC(C)C(=O)NC(C)C(=O)N2C)cc1` (stereo unspecified), for which the Potency was 0.891 µM (active).

With `CC12CCC(O)CC1CCC1C2CCC2(C)C(C3=CC(=O)OC3)C(O)CC12O` (stereo unspecified), the “activity change, negative = inhibition” value is 42.2%.

In the case of `CCCCCCC(=O)N/N=C/c1c(O)n(CCc2ccccc2)c(=O)[nH]c1=O`, the Potency was 6.31 µM (active).

Regarding `C[C@H]1[C@@H](OS(=O)(=O)O)C[C@@H]2C[C@H]([C@@H](O)c3cc(=O)[nH]c(=O)[nH]3)NC3=NC[C@H]1N32`, the Potency is 14.1 µM (active).

With `C[C@]12CCC3C(CCC4=CC(O)CC[C@@]43/C=N/O)C1(O)CCC2C1=CC(=O)OC1` (stereo partly specified), the “activity change, negative = inhibition” value was 7.54%.

On to `CC12CCC(O)CC1CCC1C2CCC2(C)C(C3=CC(=O)OC3)CCC12O` (stereo unspecified), for which the “activity change, negative = inhibition” value is 9.59%.
